Data: PubChem BioAssay
Active and inactive are the calls of the source.

Assays:
[1] = system: PRMT1 (protein arginine N-methyltransferase 1); assay: PRMT1 binders on small-molecule microarrays, primary screen, biochemical, small-molecule microarray, 635 nm fluorescence (AID 1088); conditions: small-molecule microarray binding, higher = more signal;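 note: binding of Prmt1 protein to compounds spotted on small-molecule microarray slides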
[2] = yeast growth modulation, basal conditions, primary screen, YJM789 clinical isolate, OD600, 24 h (AID 1089);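 note: growth of clinical yeast isolate S. cerevisiae YJM 789 seeded 1000 cells per well; test concentration not given here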; conditions: S. cerevisiae YJM789 growth, higher = more signal, called active from +8 up or from −8 down
[3] = fission yeast growth modulation, primary screen, strain 972, OD600, 24 h, no modulator (AID 1090);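 note: basal condition with compound alone and no growth modifier present; test concentration not given here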; conditions: S. pombe 972 growth, higher = more signal, called active from +8 up or from −8 down
[4] = S. cerevisiae growth modulation with rapamycin, primary screen, strain BY4716, OD600, 96 h (AID 1091); conditions: higher = more signal, called active from +8 up or from −8 down; note: test concentration not given here
[5] = target: Torsin-1A-interacting protein 2 (Homo sapiens) (UniProt Q8NFQ8); assay: LULL1 binders on small-molecule microarray, primary screen, cell lysate, human LULL1 lysate, 635/667 nm fluorescence (AID 1092); conditions: hLULL1 lysate binding, 635 nm fluorescence, higher = more signal;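 note: probe is lysate of COS7 cells overexpressing human LULL1; score merges per-feature 667 nm fluorescence with signal-to-noise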
Torsin-1A-interacting protein 2 (Homo sapiens), sequence (Q8NFQ8 whole entry, looked up): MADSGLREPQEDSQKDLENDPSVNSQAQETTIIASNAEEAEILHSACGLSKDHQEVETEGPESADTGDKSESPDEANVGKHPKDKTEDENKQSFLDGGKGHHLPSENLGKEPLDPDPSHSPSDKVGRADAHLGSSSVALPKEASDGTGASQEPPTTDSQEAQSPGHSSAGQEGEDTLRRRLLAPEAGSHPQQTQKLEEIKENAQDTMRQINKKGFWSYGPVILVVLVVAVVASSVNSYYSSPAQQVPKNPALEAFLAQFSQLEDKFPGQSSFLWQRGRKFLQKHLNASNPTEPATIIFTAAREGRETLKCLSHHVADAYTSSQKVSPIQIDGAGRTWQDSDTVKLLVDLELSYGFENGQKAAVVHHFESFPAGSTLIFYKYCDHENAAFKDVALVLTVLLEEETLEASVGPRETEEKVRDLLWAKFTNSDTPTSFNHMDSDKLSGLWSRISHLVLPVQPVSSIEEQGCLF

[6] = E. coli growth modulation, two-sided OD650, primary screen, E. coli filamentation project, strain DRC41, 24 h (AID 1093); conditions: OD650, 24 h, higher = more signal, called active from +8 up or from −8 down;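 note: MC1000 strain lacking acrAB efflux and sulA so SOS filamentation is blocked; test concentration not given here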
[7] = small-molecule microarray binders of probe aLefty2, primary screen, biochemical, biotinylated probe, 635/667 nm fluorescence (AID 1094); conditions: higher = more signal;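 note: score merges spot fluorescence near 667 nm with spot signal-to-noise ratio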
[8] = system: Noggin (protein binding on small-molecule microarray); assay: Noggin binders on small-molecule microarray, primary screen, biochemical, 635/667 nm fluorescence (AID 1095); conditions: 635 nm fluorescence, higher = more signal;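 note: score merges 667 nm feature fluorescence with signal to noise over triplicate slides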
[9] = target: Neurogenic locus notch homolog protein 3 (Homo sapiens) (UniProt Q9UM47); assay: NOTCH3 binders on small-molecule microarray, primary screen, biochemical, 635/667 nm fluorescence (AID 1096); conditions: NOTCH3 binding, 635 nm fluorescence, higher = more signal
Neurogenic locus notch homolog protein 3 (Homo sapiens), sequence (Q9UM47 whole entry, looked up): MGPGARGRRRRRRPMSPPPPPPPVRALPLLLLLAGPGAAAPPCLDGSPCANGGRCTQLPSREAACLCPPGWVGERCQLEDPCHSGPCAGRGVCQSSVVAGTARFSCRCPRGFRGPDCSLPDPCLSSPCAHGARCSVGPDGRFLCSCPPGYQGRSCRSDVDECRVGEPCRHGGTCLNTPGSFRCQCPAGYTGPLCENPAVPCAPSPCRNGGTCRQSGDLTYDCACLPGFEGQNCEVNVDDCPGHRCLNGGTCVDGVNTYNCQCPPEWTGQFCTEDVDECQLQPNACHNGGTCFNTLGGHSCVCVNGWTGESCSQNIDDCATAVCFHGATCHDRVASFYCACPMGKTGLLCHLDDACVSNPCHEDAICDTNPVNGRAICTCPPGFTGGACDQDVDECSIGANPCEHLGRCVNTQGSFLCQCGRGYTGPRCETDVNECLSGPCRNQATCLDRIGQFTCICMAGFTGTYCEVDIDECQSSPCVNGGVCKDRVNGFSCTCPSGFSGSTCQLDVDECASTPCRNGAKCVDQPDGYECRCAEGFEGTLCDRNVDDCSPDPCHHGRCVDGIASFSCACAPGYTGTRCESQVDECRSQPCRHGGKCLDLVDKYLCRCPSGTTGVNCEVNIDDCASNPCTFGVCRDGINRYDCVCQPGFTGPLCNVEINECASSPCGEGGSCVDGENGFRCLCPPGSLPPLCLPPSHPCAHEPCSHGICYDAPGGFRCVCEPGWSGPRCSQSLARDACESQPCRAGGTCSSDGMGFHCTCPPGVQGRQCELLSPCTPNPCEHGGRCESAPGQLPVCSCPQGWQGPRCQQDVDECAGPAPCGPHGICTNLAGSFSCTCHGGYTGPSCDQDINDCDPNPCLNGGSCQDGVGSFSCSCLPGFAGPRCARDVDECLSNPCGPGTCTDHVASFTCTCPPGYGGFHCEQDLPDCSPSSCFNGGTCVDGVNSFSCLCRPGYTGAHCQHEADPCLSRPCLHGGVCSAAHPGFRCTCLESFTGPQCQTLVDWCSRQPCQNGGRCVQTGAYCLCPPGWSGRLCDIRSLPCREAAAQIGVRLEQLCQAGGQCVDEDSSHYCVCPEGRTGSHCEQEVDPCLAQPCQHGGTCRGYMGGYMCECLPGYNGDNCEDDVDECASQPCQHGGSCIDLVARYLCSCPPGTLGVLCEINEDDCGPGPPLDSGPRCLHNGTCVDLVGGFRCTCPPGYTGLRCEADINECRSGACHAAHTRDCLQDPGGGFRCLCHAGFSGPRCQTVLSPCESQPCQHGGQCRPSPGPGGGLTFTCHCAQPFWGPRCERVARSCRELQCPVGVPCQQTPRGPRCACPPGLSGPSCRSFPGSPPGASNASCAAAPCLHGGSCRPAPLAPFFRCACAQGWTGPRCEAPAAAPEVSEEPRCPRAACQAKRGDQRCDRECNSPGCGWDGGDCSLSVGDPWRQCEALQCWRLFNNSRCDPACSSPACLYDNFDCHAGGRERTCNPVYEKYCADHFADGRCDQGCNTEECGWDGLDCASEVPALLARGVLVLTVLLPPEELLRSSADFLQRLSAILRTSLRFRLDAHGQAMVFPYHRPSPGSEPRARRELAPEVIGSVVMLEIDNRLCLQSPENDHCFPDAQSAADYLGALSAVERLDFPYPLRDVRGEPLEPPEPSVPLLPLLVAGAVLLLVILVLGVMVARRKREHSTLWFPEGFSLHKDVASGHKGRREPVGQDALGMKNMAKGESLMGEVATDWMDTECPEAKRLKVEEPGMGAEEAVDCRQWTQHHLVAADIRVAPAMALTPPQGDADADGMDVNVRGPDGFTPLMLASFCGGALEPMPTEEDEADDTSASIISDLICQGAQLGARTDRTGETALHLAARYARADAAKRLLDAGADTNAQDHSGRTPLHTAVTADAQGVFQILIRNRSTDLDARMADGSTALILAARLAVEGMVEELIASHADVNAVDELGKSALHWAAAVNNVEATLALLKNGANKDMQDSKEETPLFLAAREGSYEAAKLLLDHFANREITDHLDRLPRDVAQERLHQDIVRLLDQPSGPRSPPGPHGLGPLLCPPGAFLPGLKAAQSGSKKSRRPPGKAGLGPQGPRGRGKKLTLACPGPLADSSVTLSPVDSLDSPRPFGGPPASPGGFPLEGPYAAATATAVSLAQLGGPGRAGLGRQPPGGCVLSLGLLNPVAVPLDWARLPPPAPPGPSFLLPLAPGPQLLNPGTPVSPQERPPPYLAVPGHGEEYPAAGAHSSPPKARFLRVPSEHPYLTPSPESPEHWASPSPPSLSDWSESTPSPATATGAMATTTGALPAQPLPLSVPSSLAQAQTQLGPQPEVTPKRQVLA

[10] = small-molecule microarray binders of probe aEGFR, primary screen, biochemical, biotinylated probe, 635/667 nm fluorescence (AID 1097); conditions: higher = more signal;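 note: probe is a biotinylated anti-EGFR antibody binding compounds printed on slides; score combines fluorescence near 667 nm and signal to noise of each spot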
[11] = system: Plasmodium falciparum Sir2 (PF13_0152, Sir2A); assay: pfSir2 binders on small-molecule microarrays, primary screen, biochemical, small-molecule microarray, 635 nm fluorescence (AID 1098); conditions: small-molecule microarray binding, fluorescence 635 nm; higher = more signal;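 note: score merges spot fluorescence intensity with its signal-to-noise ratio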
[12] = small-molecule microarray binders of probe aDKK1, primary screen, biochemical, biotinylated probe, 635/667 nm fluorescence (AID 1099); conditions: higher = more signal;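 note: score merges 667nm spot fluorescence with signal to noise across triplicate slides; reference of the scale not given here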
[13] = small-molecule microarray binders of probe aCHRDL2, primary screen, biochemical, biotinylated probe, 635/667 nm fluorescence (AID 1100); conditions: higher = more signal
[14] = splicing luciferase reporter signal modulators, primary screen, spliceosome inhibition project, cell-based, HEK293, splice +/- reporter (AID 1101); conditions: luminescence, 24 h, higher = more signal, called active from +8 up or from −8 down;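 note: HEK293 cells carrying a splicing-competent luciferase reporter gene; test concentration not given here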
[15] = target: Fibroblast growth factor 10 (Homo sapiens) (UniProt O15520); assay: FGF10 binders on small-molecule microarrays, primary screen, biochemical, small-molecule microarray, 635 nm fluorescence (AID 1102); conditions: FGF10 binding, fluorescence 635 nm, higher = more signal
Fibroblast growth factor 10 (Homo sapiens), sequence (O15520 whole entry, looked up): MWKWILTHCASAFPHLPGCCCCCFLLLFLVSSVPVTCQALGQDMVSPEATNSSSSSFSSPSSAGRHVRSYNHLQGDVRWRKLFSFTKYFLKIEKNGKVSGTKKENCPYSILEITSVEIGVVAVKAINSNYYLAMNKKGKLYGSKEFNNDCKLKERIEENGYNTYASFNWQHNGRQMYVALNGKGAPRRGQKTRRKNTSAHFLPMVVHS

[16] = system: glycogen synthase kinase-3 (GSK3A per assay name; protocol says GSK3B); assay: GSK3 binders on small-molecule microarrays, primary screen, biochemical, small-molecule microarray, 635 nm fluorescence, GSK3A (AID 1103); conditions: small-molecule microarray binding, fluorescence 635 nm; higher = more signal; note: the record names both GSK3A and GSK3B
[17] = target: Epidermal growth factor receptor (Homo sapiens) (UniProt P00533); assay: EGFR binders on small-molecule microarrays, primary screen, biochemical, small-molecule microarray, 635 nm fluorescence (AID 1104); conditions: EGFR binding, higher = more signal;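 note: score merges 667 nm emission intensity with spot signal to noise over triplicate slides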
Epidermal growth factor receptor (Homo sapiens), sequence (P00533 whole entry, looked up): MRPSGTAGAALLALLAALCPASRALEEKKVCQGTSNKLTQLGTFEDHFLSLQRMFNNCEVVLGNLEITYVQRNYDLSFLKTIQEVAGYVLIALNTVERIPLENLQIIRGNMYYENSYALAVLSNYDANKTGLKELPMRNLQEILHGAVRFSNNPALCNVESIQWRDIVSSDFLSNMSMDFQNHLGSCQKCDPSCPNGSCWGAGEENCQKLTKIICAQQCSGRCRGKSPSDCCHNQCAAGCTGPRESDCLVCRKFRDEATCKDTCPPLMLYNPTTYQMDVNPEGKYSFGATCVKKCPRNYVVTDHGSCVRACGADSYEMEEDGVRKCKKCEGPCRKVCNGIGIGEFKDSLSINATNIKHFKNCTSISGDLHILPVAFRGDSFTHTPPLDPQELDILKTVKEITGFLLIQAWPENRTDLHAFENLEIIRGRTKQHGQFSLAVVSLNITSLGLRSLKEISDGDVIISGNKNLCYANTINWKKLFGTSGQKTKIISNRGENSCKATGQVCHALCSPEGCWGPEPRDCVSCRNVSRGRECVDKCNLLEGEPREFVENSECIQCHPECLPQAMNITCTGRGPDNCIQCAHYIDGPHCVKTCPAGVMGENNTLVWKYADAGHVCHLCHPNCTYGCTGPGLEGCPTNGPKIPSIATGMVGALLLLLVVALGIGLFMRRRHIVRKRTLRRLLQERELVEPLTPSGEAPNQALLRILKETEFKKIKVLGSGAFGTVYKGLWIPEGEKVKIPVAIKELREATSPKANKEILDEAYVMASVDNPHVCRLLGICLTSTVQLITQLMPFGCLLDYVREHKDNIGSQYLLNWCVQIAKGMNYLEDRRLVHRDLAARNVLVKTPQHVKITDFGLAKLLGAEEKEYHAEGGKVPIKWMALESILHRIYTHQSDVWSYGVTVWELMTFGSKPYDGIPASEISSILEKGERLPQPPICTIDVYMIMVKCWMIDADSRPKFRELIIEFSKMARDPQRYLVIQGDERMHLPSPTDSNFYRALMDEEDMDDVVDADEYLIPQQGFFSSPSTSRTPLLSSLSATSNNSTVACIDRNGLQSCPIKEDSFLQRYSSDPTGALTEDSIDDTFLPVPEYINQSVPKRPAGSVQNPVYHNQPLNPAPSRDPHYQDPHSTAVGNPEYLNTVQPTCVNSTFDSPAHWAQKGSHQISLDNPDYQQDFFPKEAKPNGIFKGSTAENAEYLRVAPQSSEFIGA

[18] = target: Follistatin-related protein 3 (Homo sapiens) (UniProt O95633); assay: FSTL3 binders on small-molecule microarrays, primary screen, biochemical, small-molecule microarray, 635 nm fluorescence (AID 1105); conditions: FSTL3 binding, higher = more signal;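 note: score merges emission near 667 nm and signal to noise per printed spot across three slides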
Follistatin-related protein 3 (Homo sapiens), sequence (O95633 whole entry, looked up): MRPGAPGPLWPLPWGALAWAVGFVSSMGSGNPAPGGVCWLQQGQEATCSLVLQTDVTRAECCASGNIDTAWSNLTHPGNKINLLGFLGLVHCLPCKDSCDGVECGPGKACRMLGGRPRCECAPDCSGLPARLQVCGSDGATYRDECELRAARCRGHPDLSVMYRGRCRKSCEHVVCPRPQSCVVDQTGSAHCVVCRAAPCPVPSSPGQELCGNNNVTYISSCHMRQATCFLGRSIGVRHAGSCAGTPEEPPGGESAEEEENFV

[19] = target: Dickkopf-related protein 1 (Homo sapiens) (UniProt O94907); assay: DKK1 binders on small-molecule microarrays, primary screen, biochemical, small-molecule microarray, 635 nm fluorescence scan (AID 1106); conditions: DKK1 binding, higher = more signal;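 note: score merges emission near 667 nm with signal to noise over three replicate slides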
Dickkopf-related protein 1 (Homo sapiens), sequence (O94907 whole entry, looked up): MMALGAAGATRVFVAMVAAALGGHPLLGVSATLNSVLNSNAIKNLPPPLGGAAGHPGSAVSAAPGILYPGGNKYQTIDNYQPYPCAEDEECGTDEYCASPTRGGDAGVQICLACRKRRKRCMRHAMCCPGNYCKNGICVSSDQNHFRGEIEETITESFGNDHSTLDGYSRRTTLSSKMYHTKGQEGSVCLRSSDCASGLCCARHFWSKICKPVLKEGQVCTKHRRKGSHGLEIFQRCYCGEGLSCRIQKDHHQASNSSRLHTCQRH

[20] = system: Inhibin beta A chain (activin A); assay: INHBA (activin A) binders on microarrays, primary screen, biochemical, small-molecule microarray, 635 nm fluorescence scan (AID 1107); conditions: small-molecule microarray binding, higher = more signal;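 note: mouse activin A protein probed at 4.33 µg/mL on printed slides; score merges bound-protein fluorescence near 667 nm with spot signal-to-noise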

SMILES | composite z-score [1] | z-score [2] | z-score [3] | z-score [4] | composite z-score [5] | z-score [6] | composite z-score [7] | composite z-score [8] | composite z-score [9] | composite z-score [10] | composite z-score [11] | composite z-score [12] | composite z-score [13] | z-score [14] | composite z-score [15] | composite z-score [16] | composite z-score [17] | composite z-score [18] | composite z-score [19] | composite z-score [20]
CCCC=C(CCC)[C@@H](NS(=O)(=O)c1cccs1)c1ccc(C(=O)OC)cc1 | 0.946 | 0.212 (inactive) | -1.19 (inactive) | 0.602 (inactive) | 3.43 | -0.0839 (inactive) | -0.0375 | -0.213 | 0.882 | -0.11 | 0.565 | 0.922 | 1.18 | 3.75 (inactive) | 0.77 | 1.19 | -0.122 | 0.622 | -0.569 | -0.0034
N#Cc1ccc(NN2C(C(O)c3c(F)cccc3Cl)C=CC3C(=O)N(c4ccccc4)C(=O)C32)cc1 (stereo not given) | 1.19 | 0.432 (inactive) | 1.62 (inactive) | 2.48 (inactive) | 3.53 | -0.62 (inactive) | 0.222 | -0.109 | 1.06 | -0.244 | 1.08 | 1.42 | 1.19 | 0.615 (inactive) | 0.922 | 0.943 | 0.143 | 1.12 | 0.125 | 0.5
COc1ccc(CCNC(=O)[C@@]2(C)c3ccccc3C(=O)N(Cc3cc(F)cc(C(F)(F)F)c3)[C@H]2c2ccc(CO)cc2)cc1 | 0.117 | -0.143 (inactive) | -0.995 (inactive) | 0.882 (inactive) | 2.3 | 0.449 (inactive) | -0.0112 | -0.969 | -0.42 | -0.0549 | 1.59 | 0.362 | 0.875 | -1.23 (inactive) | 0.512 | -0.596 | -0.244 | -0.972 | -0.434 | -0.0094
COC(=O)[C@@]1(Cc2ccc(F)cc2)[C@H]2c3cc(C(=O)N(C)C)n(Cc4ccc(S(C)(=O)=O)cc4)c3C[C@H]2CN1C(=O)c1ccccc1 | -0.213 | 0.304 (inactive) | 1.21 (inactive) | 0.147 (inactive) | 2.23 | 0.321 (inactive) | 0.124 | -0.139 | 0.49 | -0.0045 | 0.46 | 0.883 | 0.899 | 0.895 (inactive) | 1.35 | 0.0364 | 0.603 | 0.0567 | -0.0071 | 0.95
O=C(NCC(F)(F)F)[C@@H]1c2ccccc2C(=O)N(C2CCCCC2)[C@H]1c1ccc(CO)cc1 | 0.311 | 0.936 (inactive) | 0.372 (inactive) | 0.963 (inactive) | 1.76 | 0.674 (inactive) | -0.117 | 0.276 | 0.254 | -0.0987 | 1.56 | 0.121 | 0.528 | 0.283 (inactive) | 0.0573 | -0.0294 | -0.759 | 0.177 | -0.783 | -0.0906
[N-]=[N+]=NCc1ccccc1[C@@H]1OC(c2ccc(OCCCO)cc2)=N[C@]1(Cc1ccccc1N=[N+]=[N-])C(=O)N1CCOCC1 | 1.55 | -1.29 (inactive) | -1.59 (inactive) | 4.14 (inactive) | 3.25 | -0.667 (inactive) | 0.295 | 1.04 | 1.04 | 0.246 | 0.814 | 1.22 | 1.35 | 0.783 (inactive) | 1.33 | 1.3 | 0.248 | 0.783 | 0.231 | 0.73
C#CCN(CC=C(C)C)[C@H](CO)c1ccccc1 | 0.489 | -0.319 (inactive) | -4.47 (inactive) | -1.92 (inactive) | 0.0196 | 0.333 (inactive) | -0.0518 | 0.223 | 0.109 | -0.0814 | -0.383 | -0.127 | -0.209 | -1.21 (inactive) | -0.0443 | 0.81 | 0.372 | 0.0894 | 0.352 | 0.942
[N-]=[N+]=Nc1ccccc1C[C@@]1(C(=O)NCCN2CCOCC2)N=C(c2ccc(OCCCO)cc2)O[C@@H]1c1ccccc1 | 1.55 | -2.58 (inactive) | -4.77 (inactive) | -1.77 (inactive) | 3.27 | 1.26 (inactive) | -0.0673 | 0.748 | 1.08 | 0.0371 | 1.57 | 0.532 | 0.915 | -0.724 (inactive) | 1.35 | 1.29 | 0.245 | 1.21 | 0.461 | 0.847
